The values below come from PubChem BioAssay (NCI).

Compounds without any hit were thinned out: in the full panel of roughly 83,000, 20% have a hit.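 In brief: 96-well plates, 48 h treatment, single concentration, percent growth endpoint.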 Values without a mark were called inactive. Active and inactive are the calls of the source. The calls were made as follows: active = growth percent below 10; inactive = the rest.

Some test systems named below: HCT-15 colon; HT29 colon; SNB-75 CNS; SNB-19 CNS; U251 CNS; PC-3 prostate; SK-MEL-5 melanoma; UACC-62 melanoma; LOX IMVI melanoma; SK-MEL-28 melanoma.
What all share (experiment): NCI-60 one-dose screen, 48 h (100 = growth as untreated, 0 = no growth, -100 = all killed)
Conditions in all cases: 10 µM unless noted

As to `CCN(CC)CCOc1ccc(/C(=C(\C)Cc2ccc(OC)cc2)c2ccc(O)cc2)cc1`, the growth is 5.11% (active) with HCT-15 colon; -70.5% (active) with HT29 colon; 25.1% in the assay on SNB-75 CNS; 26.6% in the assay on SNB-19 CNS; -30.3% (active) in the assay with U251 CNS; 15.2% in the assay with PC-3 prostate. In addition, the growth was -96.4% (active) in the assay with SK-MEL-5 melanoma, -70.7% (active) in the assay with UACC-62 melanoma, -64.9% (active) in the assay with LOX IMVI melanoma and -71% (active) with SK-MEL-28 melanoma.
For the compound `Nc1nc(Nc2ccc([N+](=O)[O-])cc2O)nc(C(Cl)(Cl)Cl)n1`, the growth with HCT-15 colon is 53.3%; with HT29 colon, 106%; in the assay with SNB-75 CNS, 62.6%; with SNB-19 CNS, 80.2%; in the assay with U251 CNS, 73.3%; in the assay on PC-3 prostate, 91.6%. Further, the growth in the assay on SK-MEL-5 melanoma is 72.7%; with UACC-62 melanoma, 41.1%; in the assay with LOX IMVI melanoma it was 44.8%; in the assay on SK-MEL-28 melanoma, 60%.
Take `CC1(C)CC(=O)C2=C(C1)OC(C(=O)c1ccccc1)C2c1cccc(Oc2ccccc2)c1` (stereo not given): the growth was 45.6% in the assay with HCT-15 colon; 43.1% in the assay on HT29 colon; 40.7% in the assay with SNB-75 CNS; 60.8% with SNB-19 CNS; 40.8% in the assay with U251 CNS; 24% in the assay on PC-3 prostate. In addition, the growth in the assay on SK-MEL-5 melanoma was 36.3%; with UACC-62 melanoma, 35.9%; in the assay on LOX IMVI melanoma it was 37%; in the assay on SK-MEL-28 melanoma it was 74.4%.
For `CC(C)(C)n1cc(-c2ccnc(NCCNS(=O)(=O)c3ccc(Br)cc3)c2)c(-c2cccc(O)c2)n1`, the growth in the assay with HCT-15 colon is -0.0275% (active); with HT29 colon it was -11% (active); with SNB-75 CNS, 19.4%; in the assay with SNB-19 CNS, 52.3%; with U251 CNS, 21.7%; with PC-3 prostate, 25.4%. Moreover, the growth is -19% (active) with SK-MEL-5 melanoma, 49.6% in the assay on UACC-62 melanoma, 12.7% in the assay with LOX IMVI melanoma and 38.5% in the assay with SK-MEL-28 melanoma.
`CCN(CC)CCN1C(=O)c2c(c(C)c3c(oc4cc(OC)ccc43)c2C)C1=O`: the growth with HCT-15 colon was 101%; with HT29 colon it was 96.8%; in the assay with SNB-75 CNS, 77.2%; in the assay on SNB-19 CNS, 87.6%; with U251 CNS it was 55.5%; with PC-3 prostate it was 92%. The growth in the assay on SK-MEL-5 melanoma is 95.8%; with UACC-62 melanoma, 102%; in the assay on LOX IMVI melanoma, 83.1%; with SK-MEL-28 melanoma, 76.1%.
As to `CCNc1nc(-c2ccc(Cl)c(OC)c2)c(-c2ccnc(NCCNS(=O)(=O)c3ccc(Cl)cc3)n2)s1`, the growth in the assay on HCT-15 colon was 16.7%; in the assay with HT29 colon, 5.01% (active); with SNB-75 CNS, 46.1%; with SNB-19 CNS, 34.2%; in the assay on U251 CNS, 17.3%; with PC-3 prostate, 9.83% (active). Also, the growth in the assay with SK-MEL-5 melanoma was 13.5%; with UACC-62 melanoma it was 24.6%; in the assay on LOX IMVI melanoma, 13.9%; in the assay on SK-MEL-28 melanoma it was 32.3%.
Consider `CC1(C)CCC[C@]23C(=O)O[C@](O)(C(=O)C4=C[C@@](C)(/C=C/CCCc5ccc6ccc7cccc8ccc5c6c78)CC[C@@]42O)[C@@H]13`, for which the growth in the assay with HCT-15 colon was -69.3% (active); with HT29 colon, -69.5% (active); in the assay on SNB-75 CNS it was -78.8% (active); with SNB-19 CNS, -95.5% (active); with U251 CNS it was -85.5% (active); in the assay with PC-3 prostate, -48.8% (active). For the same compound, the growth was -96.3% (active) in the assay with SK-MEL-5 melanoma, -75.5% (active) in the assay with UACC-62 melanoma, -85.5% (active) in the assay on LOX IMVI melanoma and -86.6% (active) with SK-MEL-28 melanoma.
In the case of `CCCCCN(CCCCC)CC(O)c1c(Cl)ccc2ccccc12` (stereo not given), the growth was 55.8% in the assay on HCT-15 colon; 31.4% with HT29 colon; 92% in the assay on SNB-75 CNS; 92.3% in the assay with SNB-19 CNS; 80.3% in the assay on U251 CNS; 75.2% with PC-3 prostate. The growth was 72.8% with SK-MEL-5 melanoma, 59.7% with UACC-62 melanoma, 71.6% in the assay on LOX IMVI melanoma and 97.3% in the assay with SK-MEL-28 melanoma.
As for `Fc1ccc(/C=C/c2cc(/C=C/c3ccc(F)cc3)n(-c3cc(F)cc(F)c3)n2)cc1`, the growth with HCT-15 colon was 103%; in the assay on HT29 colon, 78.7%; with SNB-75 CNS, 91%; with SNB-19 CNS, 105%; in the assay with U251 CNS, 117%; in the assay with PC-3 prostate, 76.4%. Also, the growth with SK-MEL-5 melanoma is 100%; in the assay with UACC-62 melanoma, 85.7%; with LOX IMVI melanoma, 102%; with SK-MEL-28 melanoma, 101%.
On to `CC(C)(C#N)c1cc(C(=O)Nc2cc(Nc3ncccc3-c3ncnc4nc[nH]c34)ccc2F)cc(C(F)(F)F)c1`, for which the growth in the assay with HCT-15 colon is 54%; in the assay with HT29 colon it was 20.7%; with SNB-75 CNS, 37%; with SNB-19 CNS, 71.2%; with U251 CNS it was 59.7%; in the assay on PC-3 prostate, 63.9%. Also, the growth in the assay with SK-MEL-5 melanoma is 24.4%; in the assay with UACC-62 melanoma it was 3.16% (active); in the assay on LOX IMVI melanoma it was -9.46% (active); in the assay on SK-MEL-28 melanoma, 10.4%.
For the compound `Cc1ccccc1NC(=O)c1sc2nc3c(cc2c1N)CCCC3`, the growth was 25% in the assay on HCT-15 colon; 7.53% (active) in the assay on HT29 colon; 37.8% in the assay with SNB-75 CNS; 30.9% in the assay on SNB-19 CNS; 23% with U251 CNS; 29.9% in the assay with PC-3 prostate. Also, the growth with SK-MEL-5 melanoma is 20.5%; with UACC-62 melanoma it was 27.6%; in the assay with LOX IMVI melanoma, 40.5%; in the assay on SK-MEL-28 melanoma it was 75.1%.
In the case of `O=C1OCC2=C1C(c1cccc(F)c1)c1cc3c(cc1N2CCO)CCC3` (stereo not given), the growth in the assay on HCT-15 colon is 7.86% (active); with HT29 colon, 5% (active); in the assay on SNB-75 CNS it was 29.6%; with SNB-19 CNS it was 23.9%; with U251 CNS it was 14.3%; in the assay with PC-3 prostate, 24.2%. Also, the growth was -1.4% (active) with SK-MEL-5 melanoma, 42% in the assay on UACC-62 melanoma, 16.2% with LOX IMVI melanoma and 54.7% in the assay on SK-MEL-28 melanoma.
`Oc1cccc2c1NCCC2`: the growth with HCT-15 colon was 21.4%; in the assay with HT29 colon, 79.5%; in the assay with SNB-75 CNS, 0.864% (active); in the assay on SNB-19 CNS, 14.9%; in the assay on U251 CNS it was 14.7%; with PC-3 prostate, 9.22% (active). For the same compound, the growth was -51.2% (active) in the assay on SK-MEL-5 melanoma, 5.24% (active) in the assay on UACC-62 melanoma, 16.4% with LOX IMVI melanoma and 49.5% in the assay on SK-MEL-28 melanoma.
